Inhibition data for 64 compounds are collected here from PubChem BioAssay AID651744 (Broad Institute, 2012).

Out of some 5,600 compounds screened, about 3,100 (55%) were called active. Another 3% or so got no clear call; they are omitted. The set was probably picked from earlier hits. Not all results are given here. A number with no mark means an inactive call.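 Rule for the calls: active = mean loss of cell viability signal at or above a set limit, and enough replicates individually reaching it; inconclusive = meets only the mean limit or only the replicate share; inactive = meets neither condition.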

The experiment in a line: NIH/3T3 fibroblast cytotoxicity, confirmation, cytotoxicity control, cell-based, cherry-pick, single point, set 2 (AID 651744).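 Note: 0% = median of neutral control wells and 100% = median of positive control wells.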 As to conditions: NIH/3T3 viability, CellTiter-Glo ATP luminescence, 90 h; at 24.9 µM; stronger effect = higher value. On the technique in general: ATP-based viability assays read luminescence as a measure of living cells.
`Cc1ccc(S(=O)(=O)Nc2ccc3c(c2)C(=O)N([C@@H](C)CO)C[C@@H](C)[C@H](CN(C)C(=O)Nc2cccc4ccccc24)OCCCC[C@H](C)O3)cc1`: the inhibition was 14.8%.

On to `CCCC#Cc1ccc2c(c1)O[C@H](CN(C)C(=O)CC)[C@@H](C)CN([C@H](C)CO)S2(=O)=O`, for which the inhibition was 48.4% (active).

For the compound `COc1ccc(NC(=O)Nc2ccc3c(c2)C(=O)N([C@H](C)CO)C[C@@H](C)[C@H](CN(C)Cc2ccc(Cl)c(Cl)c2)OCCCC[C@@H](C)O3)cc1`, the inhibition was -0.512%.

In the case of `C[C@@H]1CN([C@@H](C)CO)S(=O)(=O)c2ccc(-c3cccc(F)c3)cc2O[C@@H]1CN(C)S(=O)(=O)c1ccccc1`, the inhibition was 57.2% (active).

Regarding `COc1ccc(-c2ccc([C@H]3[C@H]4CN(C(=O)c5ccc6c(c5)OCO6)CCCCN4[C@H]3CO)cc2)cc1`, the inhibition is 67.5% (active).

Turning to `CCCC#Cc1ccc([C@@H]2[C@@H](C#N)N(C(=O)C3CCCC3)[C@@H]2CO)cc1`, the inhibition is 23.7%.

As for `CC(C)CC#Cc1ccc2c(c1)O[C@H](CN(C)Cc1cccnc1)[C@H](C)CN([C@@H](C)CO)S2(=O)=O`, the inhibition is 97% (active).

For `C[C@@H]1CCCCO[C@@H](CN(C)CC2CC2)[C@H](C)CN([C@H](C)CO)C(=O)c2cc(NC(=O)C3CCCCC3)ccc2O1`, the inhibition is -28.9%.

Regarding `C[C@@H]1CCCCO[C@@H](CN(C)Cc2ccccc2)[C@H](C)CN([C@H](C)CO)C(=O)c2cc(NC(=O)Nc3cccc4ccccc34)ccc2O1`, the inhibition is 105% (active).

Regarding `CNC[C@H]1OCCCC[C@@H](C)Oc2ccc(NS(C)(=O)=O)cc2C(=O)N([C@H](C)CO)C[C@H]1C`, the inhibition was -29.3%.

As to `COc1ccc(S(=O)(=O)Nc2ccc3c(c2)C(=O)N([C@@H](C)CO)C[C@H](C)[C@H](CN(C)Cc2ccc(C(F)(F)F)cc2)O3)cc1`, the inhibition is 35.2% (active).

For the compound `C[C@@H]1CN([C@@H](C)CO)S(=O)(=O)c2ccc(C#Cc3ccc(F)cc3)cc2O[C@H]1CN(C)C(=O)c1ccccn1`, the inhibition is 92.1% (active).

Consider `C[C@@H]1CCCCO[C@H](CN(C)Cc2ccc(Cl)c(Cl)c2)[C@H](C)CN([C@@H](C)CO)C(=O)c2cc(NC(=O)C3CCCCC3)ccc2O1`, for which the inhibition is 50.7% (active).

For `C[C@@H]1CN([C@H](C)CO)C(=O)c2cc(/C=C/c3ccccc3)cnc2O[C@@H]1CN(C)Cc1ccncc1`, the inhibition was 26.2% (active).

Turning to `O=C(c1ccncc1)N1CCCCN2[C@H](CO)[C@H](c3ccc(-c4ccccc4)cc3)[C@H]2C1`, the inhibition was 5.4%.

As to `C[C@H](CO)N1C[C@H](C)[C@H](CN(C)C(=O)Nc2cccc3ccccc23)Oc2ncc(C#Cc3ccccc3)cc2C1=O`, the inhibition was 105% (active).

Regarding `C[C@H]1CN([C@@H](C)CO)C(=O)c2cc(C#CC3CCCCC3)cnc2O[C@H]1CN(C)S(=O)(=O)c1ccccc1`, the inhibition is 62.7% (active).

On to `C[C@@H]1CCCCO[C@H](CN(C)Cc2ccccc2)[C@H](C)CN([C@H](C)CO)C(=O)c2cc(NS(=O)(=O)c3ccc(Cl)cc3)ccc2O1`, for which the inhibition was 104% (active).

For `C[C@H]1CN([C@@H](C)CO)S(=O)(=O)c2ccc(C#CC3CCCC3)cc2O[C@H]1CN(C)C(=O)Cc1ccncc1`, the inhibition is 103% (active).

As to `Cc1cccc(-c2ccc([C@@H]3[C@@H](CO)N4CCCCN(S(=O)(=O)c5cccs5)C[C@H]34)cc2)c1`, the inhibition is 95.2% (active).

In the case of `CNC[C@@H]1Oc2cc(C#CCC3CCCC3)ccc2S(=O)(=O)N([C@H](C)CO)C[C@H]1C`, the inhibition is 105% (active).

For `CO[C@H](CN(C)S(=O)(=O)c1ccc(Cl)cc1)[C@@H](C)CN(Cc1ccccc1Cl)[C@H](C)CO`, the inhibition is 74% (active).

Take `CN1c2ccc(-c3ccccc3)cc2[C@H]2[C@H](CCN2C(=O)Cc2ccccn2)[C@H]1CO`: the inhibition is 9.27%.

Turning to `C[C@H](CO)N1C[C@H](C)[C@@H](CN(C)S(=O)(=O)c2ccc(F)cc2)Oc2cc(C3=CCCC3)ccc2S1(=O)=O`, the inhibition is 45.4% (active).

As to `Cc1ccc(-c2ccc([C@H]3[C@H](CO)N4CCCCN(Cc5cncnc5)C[C@@H]34)cc2)cc1`, the inhibition was 64.8% (active).

As to `CN(C)CC#Cc1ccc([C@H]2[C@H]3CN(S(=O)(=O)c4ccccc4F)CCCCN3[C@H]2CO)cc1`, the inhibition is 18.4%.

As for `COc1ccc(S(=O)(=O)N2CCCCN3[C@H](C2)[C@H](c2ccc(C#CCC(C)C)cc2)[C@@H]3CO)cc1`, the inhibition is 64.2% (active).

On to `C[C@@H]1CN([C@H](C)CO)S(=O)(=O)c2ccc(C#Cc3ccncc3)cc2O[C@@H]1CN(C)S(=O)(=O)c1ccc(F)cc1`, for which the inhibition is 27.4% (active).

Regarding `C[C@H]1CN([C@@H](C)CO)C(=O)c2ccccc2-c2ccccc2CO[C@@H]1CN(C)S(=O)(=O)c1ccc(C(F)(F)F)cc1`, the inhibition is 9.87%.

Consider `COc1ccc(CN(C)C[C@H]2Oc3ccc(NS(=O)(=O)c4ccc(Cl)cc4)cc3CC(=O)N([C@@H](C)CO)C[C@H]2C)cc1`, for which the inhibition is 36.9% (active).

With `CCC(=O)N1CC[C@@H]2[C@@H](CO)N(C)c3ccc(-c4cccc(OC)c4)cc3[C@@H]21`, the inhibition is -5.88%.

Take `C[C@@H]1CN([C@H](C)CO)C(=O)c2cc(NS(=O)(=O)c3cccs3)ccc2O[C@@H](C)CCCCO[C@@H]1CN(C)S(=O)(=O)c1ccc(Cl)cc1`: the inhibition is 2.36%.

Regarding `C[C@H](CO)N1C[C@H](C)[C@@H](CN(C)Cc2ccc(-c3ccccc3)cc2)Oc2ccc(NC(=O)CCC(F)(F)F)cc2CC1=O`, the inhibition was 105% (active).

On to `C[C@H](CO)N1C[C@H](C)[C@@H](CN(C)C(=O)Nc2cc(F)ccc2F)Oc2cc(C#CC3CC3)ccc2S1(=O)=O`, for which the inhibition is 55.6% (active).

As to `COCC(=O)N1CC[C@@H]2[C@@H](CO)Nc3ccc(-c4cccc(C#N)c4)cc3[C@@H]21`, the inhibition is 5.66%.

As to `COc1cccc(S(=O)(=O)N2C[C@@H](O)COC[C@@H]3O[C@H](CC(=O)Nc4ccccc4)CC[C@H]32)c1`, the inhibition is 26.4%.

Turning to `COc1ccc(NC(=O)N2CC[C@@H]3[C@@H](CO)N(C)c4ccc(-c5cccc(F)c5)cc4[C@@H]32)cc1`, the inhibition was 20.7%.

With `C[C@@H]1CN([C@@H](C)CO)S(=O)(=O)c2ccc(C#Cc3ccc(F)cc3)cc2O[C@H]1CN(C)C(=O)NC1CCCC1`, the inhibition was 90.7% (active).

For `C[C@@H]1CN([C@@H](C)CO)C(=O)Cc2cc(NC(=O)C3CCCCC3)ccc2O[C@@H]1CN(C)Cc1ccc(C(=O)Nc2ccccc2N)cc1`, the inhibition was 59.4% (active).

For `C[C@@H]1CN([C@H](C)CO)C(=O)Cc2cc(NC(=O)Cc3ccccc3)ccc2O[C@H]1CN(C)Cc1ccc(Oc2ccccc2)cc1`, the inhibition is 83.1% (active).

As for `O=S(=O)(c1ccccc1)N1CC[C@@H]2[C@@H](CO)Nc3ccc(C#Cc4cccc(F)c4)cc3[C@@H]21`, the inhibition is 52.5% (active).

As for `Cc1ccc(S(=O)(=O)N(C)C[C@@H]2Oc3c(NC(=O)c4nc5ccccc5s4)cccc3C(=O)N([C@H](C)CO)C[C@@H]2C)cc1`, the inhibition was 49% (active).

On to `O=C(Nc1cc(Cl)cc(Cl)c1)N[C@H]1CC[C@@H](CCNS(=O)(=O)c2cccc(F)c2)O[C@H]1CO`, for which the inhibition was 57.3% (active).

With `C[C@H](CO)N1C[C@H](C)[C@H](CN(C)Cc2cccnc2)Oc2cc(C#CC3CCCC3)ccc2S1(=O)=O`, the inhibition was 104% (active).

For the compound `O=C(Nc1ccccc1F)N1CCCCN2[C@H](CO)[C@@H](c3ccc(-c4cccnc4)cc3)[C@H]2C1`, the inhibition is 14.6%.

For the compound `Cc1ccc(S(=O)(=O)Nc2ccc3c(c2)C(=O)N([C@H](C)CO)C[C@H](C)[C@H](CN(C)Cc2ccc(Cl)c(Cl)c2)O3)cc1`, the inhibition is 104% (active).

Take `C[C@H]1CN([C@@H](C)CO)S(=O)(=O)c2ccc(C#CC3CCCC3)cc2O[C@@H]1CN(C)C(=O)c1cccc(F)c1`: the inhibition was 105% (active).

For the compound `COc1ccc(S(=O)(=O)Nc2ccc3c(c2)C(=O)N([C@H](C)CO)C[C@H](C)[C@H](CN(C)Cc2ccc(C(F)(F)F)cc2)O3)cc1`, the inhibition is 97.6% (active).

Turning to `C[C@H](CO)N1C[C@H](C)[C@H](CN(C)S(=O)(=O)c2ccc(F)cc2)OCCCC[C@H](C)Oc2ccc(NS(=O)(=O)c3ccc(Cl)cc3)cc2C1=O`, the inhibition was 18.4%.

Consider `C[C@H]1CN([C@@H](C)CO)C(=O)Cc2cc(NC(=O)Cc3cn(C)c4ccccc34)ccc2O[C@@H]1CN(C)Cc1ccc(C(F)(F)F)cc1`, for which the inhibition was 69.9% (active).

`C[C@@H]1CN([C@@H](C)CO)C(=O)c2cc(C#Cc3ccccc3)cnc2O[C@H]1CN(C)C(=O)c1ccccn1`: the inhibition is 34.3% (active).

As for `C[C@@H]1CN([C@@H](C)CO)S(=O)(=O)c2ccc(C#CCC3CCCC3)cc2O[C@H]1CN(C)C(=O)CC1CC1`, the inhibition was 104% (active).

Consider `CC(C)NC(=O)Nc1ccc2c(c1)C(=O)N([C@@H](C)CO)C[C@H](C)[C@H](CN(C)S(=O)(=O)c1ccc(Cl)cc1)OCCCC[C@H](C)O2`, for which the inhibition was 14%.

On to `C[C@H]1CN([C@@H](C)CO)S(=O)(=O)c2ccc(C#CCN(C)C)cc2O[C@@H]1CN(C)Cc1ccc(F)cc1`, for which the inhibition is 105% (active).

For the compound `C[C@@H]1CCCCO[C@@H](CN(C)Cc2ccc(Cl)c(Cl)c2)[C@H](C)CN([C@H](C)CO)C(=O)c2cc(NC(=O)Nc3ccc(F)cc3)ccc2O1`, the inhibition was 1.24%.

As for `Cc1ccc(S(=O)(=O)N2C[C@@H](O)COC[C@@H]3O[C@H](CC(=O)NCc4ccc(Cl)c(Cl)c4)CC[C@H]32)cc1`, the inhibition is 8.83%.

With `O=S(=O)(Cc1ccccc1)N1CCCCN2[C@@H](CO)[C@@H](c3ccc(-c4ccc(F)cc4)cc3)[C@@H]2C1`, the inhibition was 105% (active).

With `C/C=C/c1ccc([C@H]2[C@H]3CN(S(=O)(=O)c4ccccc4)CCCCN3[C@H]2CO)cc1`, the inhibition is 87.7% (active).

Consider `C[C@@H]1CCCCO[C@H](CN(C)S(=O)(=O)c2ccc(F)cc2)[C@H](C)CN([C@@H](C)CO)C(=O)c2cc(NS(=O)(=O)c3ccccc3)ccc2O1`, for which the inhibition is -19.2%.

`O=C(C1CCC1)N1CCCCN2[C@H](CO)[C@H](c3ccc(-c4ccncc4)cc3)[C@@H]2C1`: the inhibition is -9.25%.

With `C[C@@H]1CN([C@H](C)CO)C(=O)c2cccc(NC(=O)c3ccc(-c4nccs4)cc3)c2O[C@@H]1CN(C)C(=O)Nc1ccc(C(F)(F)F)cc1`, the inhibition was 44% (active).

`C[C@@H]1CN([C@H](C)CO)C(=O)c2cc(NS(=O)(=O)c3cccs3)ccc2O[C@@H](C)CCCCO[C@H]1CN(C)Cc1ccc(C(F)(F)F)cc1`: the inhibition was 103% (active).

On to `C[C@H](CO)N1C[C@H](C)[C@@H](CN(C)Cc2ccc(C(=O)Nc3ccccc3N)cc2)Oc2c(NC(=O)c3ccc(-c4nccs4)cc3)cccc2C1=O`, for which the inhibition was 42% (active).

In the case of `COc1ccc(-c2ccc3c(c2)[C@@H]2[C@@H](CCN2C(=O)Cc2ccccn2)[C@H](CO)N3C)cc1`, the inhibition was 9.06%.

Broadly, the inhibition is the drop in the measured response relative to a control, in per cent.
